Bioassay records: PubChem BioAssay, National Center for Advancing Translational Sciences (NCATS)
A selection: hits, their analogues and other compounds. The true share with any hit is near 2.4%.
Pol kappa inh-1 = qHTS for Inhibitors of Polymerase Kappa. 400,000 compounds, 0.53% hits. purified Pol kappa, fluorescent DNA synthesis assay, 10 min. Potency, µM (top dose mostly 107 µM), for the others: at the highest dose activity, negative = inhibition, actives largely listed as inhibitors. DNA polymerase kappa (Homo sapiens), Q9UBT6; note: % is set by controls: 0 for no effect and ±100 for the full control effect
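Kinetic fluorescence screen: compound preincubated 15 min RT with 10 nM enzyme; 50 nM substrate (final) initiates; reads at 0/10 min.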
POLB inh = qHTS Assay for Inhibitors of DNA Polymerase Beta | P06746 | Pol beta primer extension/strand displacement, fluorescence kinetic | Potency, µM (doses to about 114 µM), for inactives: at the top dose activity change, negative = inhibition, hits mostly inhibitors | 340,000 compounds, 1.3% hits | AID 485314, 2010; note: % is set by controls: 0 for no effect and ±100 for the full control effect
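Curves were derived by four-parameter Hill fits of normalized qHTS data. The kinetic fluorescent primer-extension read was taken at 0 and 10 min after 50 nM substrate, following a 15 min room-temperature preincubation of 10 nM enzyme with compounds.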
Pol eta inh-1 = qHTS for Inhibitors of Polymerase Eta | DNA polymerase eta (Homo sapiens), Q9Y253 | recombinant Pol eta, fluorescent DNA replication assay | Potency, µM (series often up to 114 µM), for the others: at the highest dose activity change, negative = inhibition, usual class: inhibitors | 390,000 compounds, 1.2% hits | AID 588591, 2011; note: % is set by controls: 0 for no effect and ±100 for the full control effect
Target sequence (Q9Y253 whole entry, looked up): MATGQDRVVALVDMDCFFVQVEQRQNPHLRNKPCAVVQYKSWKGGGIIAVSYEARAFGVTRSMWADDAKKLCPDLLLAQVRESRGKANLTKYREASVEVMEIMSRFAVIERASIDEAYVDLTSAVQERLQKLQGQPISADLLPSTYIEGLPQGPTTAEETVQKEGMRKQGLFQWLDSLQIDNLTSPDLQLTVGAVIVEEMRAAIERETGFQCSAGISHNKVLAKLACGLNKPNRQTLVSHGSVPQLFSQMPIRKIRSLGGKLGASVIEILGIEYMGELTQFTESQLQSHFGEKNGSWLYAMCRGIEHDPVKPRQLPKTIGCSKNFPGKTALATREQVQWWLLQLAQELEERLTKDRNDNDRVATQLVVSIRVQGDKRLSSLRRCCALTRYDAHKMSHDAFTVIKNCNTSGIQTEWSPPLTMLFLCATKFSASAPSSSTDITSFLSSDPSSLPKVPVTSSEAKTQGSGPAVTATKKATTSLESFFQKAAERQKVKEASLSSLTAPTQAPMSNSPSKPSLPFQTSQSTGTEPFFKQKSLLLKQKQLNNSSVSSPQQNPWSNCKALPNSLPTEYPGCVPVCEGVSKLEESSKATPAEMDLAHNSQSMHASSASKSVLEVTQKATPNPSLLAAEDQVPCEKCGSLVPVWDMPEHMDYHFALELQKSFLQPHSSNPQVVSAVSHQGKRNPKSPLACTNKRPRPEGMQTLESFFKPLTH
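Fluorescent replication assay: 50 nM final substrate added after a 15 min room-temperature compound preincubation with 10 nM enzyme. Signal taken at 0 min and again at 10 min.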
Pol iota inh = qHTS for Inhibitors of Polymerase Iota; DNA polymerase iota (Homo sapiens), Q9UNA4; Pol iota fluorescent replication assay, 10 min; Potency, µM (titrated, usually from 115 µM), for inactives: top-dose activity, negative = inhibition, hits mostly inhibitors; 390,000 compounds, 1% hits
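Fluorescent replication assay read twice, at 0 min and 10 min after adding 50 nM (final) substrate. Enzyme (10 nM) and compounds were first incubated 15 min at room temperature; enzyme-free buffer wells were negative controls.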
FEN1 inhibitor = qHTS Assay for the Inhibitors of Human Flap endonuclease 1 (FEN1); Potency, µM (titrated, usually from 114 µM), without a hit: at the top dose activity change, negative = inhibition, hits mostly inhibitors; Recombinant FEN1 flap cleavage, fluorescence, 15 min; P39748; 390,000 compounds, 0.35% hits; note: % is set by controls: 0 for no effect and ±100 for the full control effect; nearly all actives have a fitted effect of over 65% in size
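Nuclease activity of 10 nM FEN1 was measured after 15 min of room-temperature exposure to titrated compounds, by adding 50 nM flap substrate and reading plates at 0 and 15 min.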
TDP1 block = qHTS Assay for Inhibitors of Tyrosyl-DNA Phosphodiesterase (TDP1) | Tyrosyl-DNA phosphodiesterase 1 (Homo sapiens), Q9NUW8 | recombinant TDP1, AlphaScreen DNA substrate cleavage | Potency, µM (doses to about 130 µM), for the others: at the top dose activity change, negative = inhibition, hits mostly inhibitors | 350,000 compounds, 0.28% hits; note: % is set by controls: 0 for no effect and ±100 for the full control effect; nearly all actives have a fitted effect of over 40% in size
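AlphaScreen read-out: signal falls as enzyme removes the 3' tyrosine-FITC from a 5'-biotinylated DNA oligo (15 nM, 5 min, RT). Enzyme was E. coli-made recombinant Tdp1 at 1 nM, exposed to compound for 15 min beforehand; beads 10 ug/ml, 10 min.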
POLI cherry-pick = qHTS for Inhibitors of Polymerase Iota: Confirmatory Assay for Cherry-picked Compounds | shares compounds with Pol kappa inh-1 | Pol iota primer extension, TAMRA/BHQ fluorescence | Potency, µM, most hits filed as inhibitors | 1,500 compounds, 77% hits
Pol kappa inh-2 = qHTS for Inhibitors of Polymerase Kappa: Confirmatory Assay for Cherry-picked Compounds; Potency, µM, usual class: inhibitors; shares compounds with Pol eta inh-1; purified Pol-kappa, fluorescent strand-displacement substrate; 920 compounds, 76% hits; AID 720501, 2013
Pol eta inh-2 = qHTS for Inhibitors of Polymerase Eta: Confirmatory Assay for Cherry-picked Compounds; Potency, µM, actives largely listed as inhibitors; AID 720502, 2013; 2,600 compounds, 64% hits; Pol eta primer extension, TAMRA/BHQ fluorescence, 10 min; shares compounds with Pol eta inh-1
Starred values were filed as active, the others as inactive; u = inconclusive; x = no result shown; [ ] = dose if it differs, or a comment. Calls come from the whole dose curve; as a rule, active = well fitted curve in the direction sought with a large enough effect; inconclusive = small, poorly fitted or top-dose-only effect, or another doubt; inactive = no such curve, though single readings can be large; an effect the other way counts as inactive or inconclusive. Potency is the fitted concentration of half-maximal effect.

SMILES | Pol kappa inh-1 | POLB inh | Pol eta inh-1 | Pol iota inh | FEN1 inhibitor | TDP1 block | POLI cherry-pick | Pol eta inh-2 | others
O=C(N/N=C/C=C\c1ccccc1[N+](=O)[O-])c1cc(-c2ccc3ccccc3c2)n[nH]1 | -30% | 18µM* | u | u | -16% | x | 38* | x
O=C1C=C(c2c(O)ccc3ccccc23)c2ccccc2C1=O | -3% | x | 20µM* | 3.5µM* | u | x | 84* | x
O=C(c1ccc2ccccc2c1)N1CCN(S(=O)(=O)/C=C/c2ccccc2)CC1 | -5% | 7% | -17% | 16% | -5% | 3% | x | x
O=C(CNC(=O)c1ccccc1)N[C@@H](C(=O)Nc1cc(C(F)(F)F)ccc1Cl)c1ccccc1 | x | x | x | x | x | -2% | x | x
CN(CC(=O)Nc1cccc(F)c1)C(=O)c1cccc(-n2cccc2)c1 | u | x | 7.9µM* | 20µM* | -14% | x | 30* | 76*
O=C1c2cccc(NCCNCCO)c2C(=O)c2cccc(NCCNCCO)c21 | 28µM* | x | 7.1µM* | 45µM* | 4µM* | x | 19* | x | Pol kappa inh-2=19*
CCc1ccccc1NC(=O)Cn1ccn(-c2ccc(OC)cc2)c(=O)c1=O | -5% | 34% | 6% | 6% | -13% | 6% | x | x
N=C1/C(=C/c2ccco2)C(=O)N=C2SC(CC(=O)N3CCCC3)=NN12 | u | u | 14µM* | 16µM* | -34% | 20µM* | 38* | 24*
O=C(O)C1Nc2c(Cl)cc(Cl)c(Cl)c2C2C=CCC12 (stereo not given) | 28µM* | x | 14µM* | 10µM* | 35µM* | x | 21* | 24*
Cc1ccccc1Cn1c(SCc2ccc(C(=O)NC(C)c3ccccc3)cc2)nc2ccncc21 (stereo not given) | -8% | 6% | -19% | 12% | -4% | 13% | x | x
CCOc1cc(/C=N/NC(N)=O)ccc1OC(=O)c1ccc(C)cc1 | x | 6% | x | x | x | 3% | x | x
O=C(CSc1nnc(-c2ccccc2)c(-c2ccccc2)n1)NCc1ccco1 | -11% | 3% | -2% | 10% | -9% | 12%[56.1 µM] | x | x
CC(NS(=O)(=O)CCNC(=O)c1ccccc1)c1ccccc1 (stereo not given) | -14% | x | -14% | 18% | -11% | x | x | x
CC(C)COc1ccc(-c2nn(-c3ccccc3)cc2/C=C2/SC(=S)N(CC(=O)O)C2=O)cc1 | -3% | 23% | 28µM* | -15% | 2% | x | 75* | 67*
CC1=C(C#N)C(=O)NC(=O)/C1=C\c1ccc(-c2ccc(C)cc2[N+](=O)[O-])o1 | -13% | 32µM* | 50µM* | u | -6% | 2% | x | u
